# Data taken from paper PMC11062922 (Nature Chemical Biology, 2023).
# Read-outs that look alike come from different tables or passages of the source.
# Tested on: PKN1
# Settings: read-out: apparent Kd, n = 1
substance,measurement,setting,value
Lestaurtinib,potency estimated from few doses,"compound concentrations:100 nM and 1000 nM (sheet 'Lestaurtinib' of Supplementary Table 1),run:Lestaurtinib_02364_R2,Plate:MR002",487 nM
same,potency estimated from few doses,"compound concentrations:100 nM and 1000 nM (sheet 'Lestaurtinib' of Supplementary Table 1),run:Lestaurtinib_02364_R3,Plate:MR002",408 nM
same,potency estimated from few doses,"compound concentrations:100 nM and 1000 nM (sheet 'Lestaurtinib' of Supplementary Table 1),run:Lestaurtinib_02367_R1,Plate:MR003",440 nM
same,potency estimated from few doses,"compound concentrations:100 nM and 1000 nM (sheet 'Lestaurtinib' of Supplementary Table 1),run:Lestaurtinib_02367_R2,Plate:MR003",488 nM
same,potency estimated from few doses,"compound concentrations:100 nM and 1000 nM (sheet 'Lestaurtinib' of Supplementary Table 1),run:Lestaurtinib_02381_R1,Plate:MR004",350 nM
same,potency estimated from few doses,"compound concentrations:100 nM and 1000 nM (sheet 'Lestaurtinib' of Supplementary Table 1),run:Lestaurtinib_02381_R2,Plate:MR004",390 nM
same,potency estimated from few doses,"compound concentrations:100 nM and 1000 nM (sheet 'Lestaurtinib' of Supplementary Table 1),run:Lestaurtinib_02381_R3,Plate:MR004",242 nM
same,potency estimated from few doses,"compound concentrations:100 nM and 1000 nM (sheet 'Lestaurtinib' of Supplementary Table 1),run:Lestaurtinib_02407_R1,Plate:MR005",519 nM
same,potency estimated from few doses,"compound concentrations:100 nM and 1000 nM (sheet 'Lestaurtinib' of Supplementary Table 1),run:Lestaurtinib_02422_R1,Plate:MR006",327 nM
same,potency estimated from few doses,"compound concentrations:100 nM and 1000 nM (sheet 'Lestaurtinib' of Supplementary Table 1),run:Lestaurtinib_02422_R2,Plate:MR006",52.5 nM
same,potency estimated from few doses,"compound concentrations:100 nM and 1000 nM (sheet 'Lestaurtinib' of Supplementary Table 1),run:Lestaurtinib_02437_R1,Plate:MR007",578 nM
same,potency estimated from few doses,"compound concentrations:100 nM and 1000 nM (sheet 'Lestaurtinib' of Supplementary Table 1),run:Lestaurtinib_02437_R2,Plate:MR007",490 nM
same,potency estimated from few doses,"compound concentrations:100 nM and 1000 nM (sheet 'Lestaurtinib' of Supplementary Table 1),run:Lestaurtinib_02438_R1,Plate:MR008",516 nM
same,potency estimated from few doses,"compound concentrations:100 nM and 1000 nM (sheet 'Lestaurtinib' of Supplementary Table 1),run:Lestaurtinib_02438_R2,Plate:MR008",520 nM
same,potency estimated from few doses,"compound concentrations:100 nM and 1000 nM (sheet 'Lestaurtinib' of Supplementary Table 1),run:Lestaurtinib_02438_R3,Plate:MR008",483 nM
same,potency estimated from few doses,"compound concentrations:100 nM and 1000 nM (sheet 'Lestaurtinib' of Supplementary Table 1),run:Lestaurtinib_02443_R1,Plate:MR009",429 nM
same,potency estimated from few doses,"compound concentrations:100 nM and 1000 nM (sheet 'Lestaurtinib' of Supplementary Table 1),run:Lestaurtinib_02443_R2,Plate:MR009",415 nM
same,potency estimated from few doses,"compound concentrations:100 nM and 1000 nM (sheet 'Lestaurtinib' of Supplementary Table 1),run:Lestaurtinib_02443_R3,Plate:MR009",397 nM
same,potency estimated from few doses,"compound concentrations:100 nM and 1000 nM (sheet 'Lestaurtinib' of Supplementary Table 1),run:Lestaurtinib_02473_R1,Plate:MR010",430 nM
same,potency estimated from few doses,"compound concentrations:100 nM and 1000 nM (sheet 'Lestaurtinib' of Supplementary Table 1),run:Lestaurtinib_02473_R2,Plate:MR010",385 nM
same,potency estimated from few doses,"compound concentrations:100 nM and 1000 nM (sheet 'Lestaurtinib' of Supplementary Table 1),run:Lestaurtinib_02482_R1,Plate:MR011",508 nM
same,potency estimated from few doses,"compound concentrations:100 nM and 1000 nM (sheet 'Lestaurtinib' of Supplementary Table 1),run:Lestaurtinib_02482_R2,Plate:MR011",460 nM
same,potency estimated from few doses,"compound concentrations:100 nM and 1000 nM (sheet 'Lestaurtinib' of Supplementary Table 1),run:Lestaurtinib_02482_R3,Plate:MR011",432 nM
same,potency estimated from few doses,"compound concentrations:100 nM and 1000 nM (sheet 'Lestaurtinib' of Supplementary Table 1),run:Lestaurtinib_02487_R3,Plate:MR012",500 nM
same,potency estimated from few doses,"compound concentrations:100 nM and 1000 nM (sheet 'Lestaurtinib' of Supplementary Table 1),run:Lestaurtinib_02496_R1,Plate:MR013",473 nM
same,potency estimated from few doses,"compound concentrations:100 nM and 1000 nM (sheet 'Lestaurtinib' of Supplementary Table 1),run:Lestaurtinib_02496_R2,Plate:MR013",455 nM
same,potency estimated from few doses,"compound concentrations:100 nM and 1000 nM (sheet 'Lestaurtinib' of Supplementary Table 1),run:Lestaurtinib_02496_R3,Plate:MR013",459 nM
same,potency estimated from few doses,"compound concentrations:100 nM and 1000 nM (sheet 'Lestaurtinib' of Supplementary Table 1),run:Lestaurtinib_02566_R1,Plate:MR014",512 nM
same,potency estimated from few doses,"compound concentrations:100 nM and 1000 nM (sheet 'Lestaurtinib' of Supplementary Table 1),run:Lestaurtinib_02566_R3,Plate:MR014",539 nM
same,potency estimated from few doses,"compound concentrations:100 nM and 1000 nM (sheet 'Lestaurtinib' of Supplementary Table 1),run:Lestaurtinib_02572_R1,Plate:MR015",628 nM
same,potency estimated from few doses,"compound concentrations:100 nM and 1000 nM (sheet 'Lestaurtinib' of Supplementary Table 1),run:Lestaurtinib_02572_R2,Plate:MR015",517 nM
same,potency estimated from few doses,"compound concentrations:100 nM and 1000 nM (sheet 'Lestaurtinib' of Supplementary Table 1),run:Lestaurtinib_02572_R3,Plate:MR015",559 nM
same,potency estimated from few doses,"compound concentrations:100 nM and 1000 nM (sheet 'Lestaurtinib' of Supplementary Table 1),run:Lestaurtinib_02577_R2,Plate:MR016",613 nM
same,potency estimated from few doses,"compound concentrations:100 nM and 1000 nM (sheet 'Lestaurtinib' of Supplementary Table 1),run:Lestaurtinib_02577_R3,Plate:MR016",470 nM
same,potency estimated from few doses,"compound concentrations:100 nM and 1000 nM (sheet 'Lestaurtinib' of Supplementary Table 1),run:Lestaurtinib_02584_R1,Plate:MR017",493 nM
same,potency estimated from few doses,"compound concentrations:100 nM and 1000 nM (sheet 'Lestaurtinib' of Supplementary Table 1),run:Lestaurtinib_02584_R2,Plate:MR017",437 nM
same,potency estimated from few doses,"compound concentrations:100 nM and 1000 nM (sheet 'Lestaurtinib' of Supplementary Table 1),run:Lestaurtinib_02584_R3,Plate:MR017",508 nM
same,potency estimated from few doses,"compound concentrations:100 nM and 1000 nM (sheet 'Lestaurtinib' of Supplementary Table 1),run:Lestaurtinib_02601_R1,Plate:MR018",580 nM
same,potency estimated from few doses,"compound concentrations:100 nM and 1000 nM (sheet 'Lestaurtinib' of Supplementary Table 1),run:Lestaurtinib_02601_R2,Plate:MR018",523 nM
same,potency estimated from few doses,"compound concentrations:100 nM and 1000 nM (sheet 'Lestaurtinib' of Supplementary Table 1),run:Lestaurtinib_02601_R3,Plate:MR018",615 nM
same,potency estimated from few doses,"compound concentrations:100 nM and 1000 nM (sheet 'Lestaurtinib' of Supplementary Table 1),run:Lestaurtinib_02606_R3,Plate:MR019",534 nM
same,potency estimated from few doses,"compound concentrations:100 nM and 1000 nM (sheet 'Lestaurtinib' of Supplementary Table 1),run:Lestaurtinib_02624_R1,Plate:MR020",496 nM
